{
  "source": "the supplement of paper PMC13380429",
  "data": [
    {"tested_on": "Vero E6 infected with SARS-CoV-2", "experiment": "inhibition of SARS-CoV-2 cytopathic effect; higher = more antiviral protection, active = above 15", "conditions": "100 nM; 48 h", "values": [
      {"smiles": "c1ccc(-c2nn3c(c2-c2ccnc4cc(OCCN5CCOCC5)ccc24)CCC3)nc1", "inhibition of SARS-CoV-2 cytopathic effect": "1.87% (inactive)"},
      {"smiles": "COc1cc(N2CCC(N3CCN(C)CC3)CC2)ccc1Nc1ncc(Cl)c(Nc2ccccc2S(=O)(=O)C(C)C)n1", "inhibition of SARS-CoV-2 cytopathic effect": "-0.56% (inactive)"},
      {"smiles": "CCCCNC(=O)NS(=O)(=O)c1ccc(C)cc1", "note": "[tolbutamide]", "inhibition of SARS-CoV-2 cytopathic effect": "-0.09% (inactive)"},
      {"smiles": "N#C/C(=C\\c1ccc(O)c(O)c1)C(=O)NCCCCc1ccccc1", "inhibition of SARS-CoV-2 cytopathic effect": "1.91% (inactive)"},
      {"smiles": "CC(C(=O)O)c1cccc(C(=O)c2ccccc2)c1", "note": "(stereo not given) [ketoprofen]", "inhibition of SARS-CoV-2 cytopathic effect": "-0.91% (inactive)"},
      {"smiles": "CCC(CC)Nc1nc(C)c(-c2ccc(OC(F)(F)F)cc2OC)nc1OC", "inhibition of SARS-CoV-2 cytopathic effect": "1.61% (inactive)"},
      {"smiles": "O=C1C[C@@H](c2ccc(O)cc2)Oc2cc(O)ccc21", "inhibition of SARS-CoV-2 cytopathic effect": "2.13% (inactive)"},
      {"smiles": "Cn1cc(-c2cnn3c(N)c(Br)c([C@@H]4CCCNC4)nc23)cn1", "inhibition of SARS-CoV-2 cytopathic effect": "2.32% (inactive)"},
      {"smiles": "N[C@@H]1c2cccnc2[C@H](OC(=O)N2CCC(n3c(=O)[nH]c4ncccc43)CC2)CC[C@H]1c1cccc(F)c1F", "note": "[rimegepant]", "inhibition of SARS-CoV-2 cytopathic effect": "-0.46% (inactive)"},
      {"smiles": "COc1ccc2nc(NC(=O)Nc3ccccc3)sc2c1", "note": "[frentizole]", "inhibition of SARS-CoV-2 cytopathic effect": "-1.31% (inactive)"},
      {"smiles": "O=C1NC(=O)[C@@]2(CCOc3ccc(F)cc32)N1", "note": "[sorbinil]", "inhibition of SARS-CoV-2 cytopathic effect": "-2.63% (inactive)"},
      {"smiles": "C[C@](N)(Cc1ccc(O)c(O)c1)C(=O)O", "note": "[methyldopa]", "inhibition of SARS-CoV-2 cytopathic effect": "-0.52% (inactive)"},
      {"smiles": "C[C@@H](CN)CC(=O)O", "note": "[3-methyl-GABA]", "inhibition of SARS-CoV-2 cytopathic effect": "1.28% (inactive)"},
      {"smiles": "CC[C@H](C)C(=O)O[C@H]1C[C@H](O)C=C2C=C[C@H](C)[C@H](CC[C@@H](O)C[C@@H](O)CC(=O)O)[C@H]21", "inhibition of SARS-CoV-2 cytopathic effect": "2.53% (inactive)"},
      {"smiles": "CC(C)(C)C(=O)OCOC(=O)[C@@H]1N2C(=O)[C@@H](NC(=O)[C@H](N)c3ccccc3)[C@H]2SC1(C)C", "note": "[pivampicillin]", "inhibition of SARS-CoV-2 cytopathic effect": "2.48% (inactive)"},
      {"smiles": "CC(C)c1onc(-c2c(Cl)cccc2Cl)c1COc1ccc(/C=C/c2cccc(C(=O)O)c2)c(Cl)c1", "inhibition of SARS-CoV-2 cytopathic effect": "-0.17% (inactive)"},
      {"smiles": "C=CCc1cccc(/C=N/NC(=O)CN2CCN(Cc3ccccc3)CC2)c1O", "inhibition of SARS-CoV-2 cytopathic effect": "4.72% (inactive)"},
      {"smiles": "CNNCc1ccc(C(=O)NC(C)C)cc1", "note": "[procarbazine]", "inhibition of SARS-CoV-2 cytopathic effect": "-0.09% (inactive)"},
      {"smiles": "CNC(=O)c1cc2c(cn1)[nH]c1ccccc12", "inhibition of SARS-CoV-2 cytopathic effect": "1.17% (inactive)"},
      {"smiles": "C[C@]12CC[C@@H]3c4ccc(O)cc4CC[C@H]3[C@@H]1CC[C@@H]2OC(=O)CCC1CCCC1", "note": "[estradiol-cypionate]", "inhibition of SARS-CoV-2 cytopathic effect": "-3.51% (inactive)"},
      {"smiles": "Fc1ccc(-n2cc(CCCCN3CCC4(CC3)OCc3ccccc34)c3ccccc32)cc1", "note": "[siramesine]", "inhibition of SARS-CoV-2 cytopathic effect": "1.49% (inactive)"},
      {"smiles": "CC(=O)O[C@]1(C(C)=O)CC[C@H]2[C@@H]3C=C(C)C4=CC(=O)CC[C@]4(C)[C@H]3CC[C@@]21C", "note": "[megestrol-acetate]", "inhibition of SARS-CoV-2 cytopathic effect": "-1.59% (inactive)"},
      {"smiles": "O=C(c1ccc(-c2ccc(Cl)cc2)o1)N(Cc1ccccn1)c1ccc(N2CCNCC2)cc1", "inhibition of SARS-CoV-2 cytopathic effect": "-0.23% (inactive)"},
      {"smiles": "O=C(O)c1cc(O)c(O)c(O)c1", "note": "[gallic-acid]", "inhibition of SARS-CoV-2 cytopathic effect": "3.05% (inactive)"},
      {"smiles": "C[C@@H](O)[C@H]1C(=O)N2C(C(=O)O)=C(S[C@@H]3CN[C@H](CNS(N)(=O)=O)C3)[C@H](C)[C@H]12", "note": "[doripenem]", "inhibition of SARS-CoV-2 cytopathic effect": "-2.53% (inactive)"},
      {"smiles": "CCCCOC(=O)c1ccccc1Nc1cccc(C(F)(F)F)c1", "note": "[ufenamate]", "inhibition of SARS-CoV-2 cytopathic effect": "0.41% (inactive)"},
      {"smiles": "CCCCN1CCCCC1C(=O)Nc1c(C)cccc1C", "note": "(stereo not given) [bupivacaine]", "inhibition of SARS-CoV-2 cytopathic effect": "-2.62% (inactive)"},
      {"smiles": "CCCc1nc(C(C)(C)O)c(C(=O)O)n1Cc1ccc(-c2ccccc2-c2nnn[nH]2)cc1", "note": "[olmesartan]", "inhibition of SARS-CoV-2 cytopathic effect": "1.17% (inactive)"},
      {"smiles": "CCC(CC)Nc1cc(C)nc(Oc2c(C)cc(C)cc2C)c1C", "inhibition of SARS-CoV-2 cytopathic effect": "-1.28% (inactive)"},
      {"smiles": "O=C(O)[C@H](Cc1ccccc1)NCc1ccc(Cl)cc1", "inhibition of SARS-CoV-2 cytopathic effect": "-0.99% (inactive)"},
      {"smiles": "Cc1ccc2c(c1)[C@]13CCCC[C@@H]1[C@H](C2)N(C)CC3", "note": "[dimemorfan]", "inhibition of SARS-CoV-2 cytopathic effect": "0.04% (inactive)"},
      {"smiles": "C[C@H](Nc1ncnc2nc[nH]c12)c1cc2cccc(Cl)c2c(=O)n1-c1ccccc1", "note": "[duvelisib]", "inhibition of SARS-CoV-2 cytopathic effect": "-1.82% (inactive)"},
      {"smiles": "CCCCOc1ccc(C(=O)Nc2ccc(F)cc2F)cc1", "inhibition of SARS-CoV-2 cytopathic effect": "-3.66% (inactive)"},
      {"smiles": "CC1=C(C(=O)O)N2C(=O)[C@@H](NC(=O)[C@H](N)C3=CCC=CC3)[C@H]2SC1", "note": "[cephradine]", "inhibition of SARS-CoV-2 cytopathic effect": "-0.29% (inactive)"},
      {"smiles": "CC(C)c1ccc(CC(=O)N2CCC[C@@H](c3cccc(OC(C)(C)C(=O)O)c3)C2)cc1", "inhibition of SARS-CoV-2 cytopathic effect": "-0.36% (inactive)"},
      {"smiles": "C[C@H](Cc1ccc(O)c(O)c1)[C@@H](C)Cc1ccc(O)c(O)c1", "note": "[masoprocol]", "inhibition of SARS-CoV-2 cytopathic effect": "2.75% (inactive)"},
      {"smiles": "O=C(O)/C=C\\c1c[nH]cn1", "note": "[cis-Urocanic acid]", "inhibition of SARS-CoV-2 cytopathic effect": "-1.15% (inactive)"},
      {"smiles": "COc1cc2ncnc(Nc3ccc(Cl)cc3F)c2cc1OC", "inhibition of SARS-CoV-2 cytopathic effect": "-1.55% (inactive)"},
      {"smiles": "CCCCCCCCCCCCCCCCCCCCCCCCC(=O)O", "note": "[pentacosanoic-acid]", "inhibition of SARS-CoV-2 cytopathic effect": "-0.07% (inactive)"},
      {"smiles": "COc1cc(C#N)ccc1S(=O)(=O)Nc1ccc2c(c1)cc(C)c(=O)n2C", "inhibition of SARS-CoV-2 cytopathic effect": "0.3% (inactive)"}
    ]}
  ]
}
